Rows were chosen to be rich in hits. Some 1.6% of all compounds tested hit in one or more screens of this group.
KCNQ2 block = blocks the rat KCNQ2 potassium channel. AID 2156. B-score at 10 µM. CHO-K1 KCNQ2, FluxOR thallium flux, 20 min; active compounds read low. hit rate 1.1% among 310,000;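 active = fluorescence ratio B-score at most minus 3 library SDs, with starting brightness B-score within 2 library SDs, cut at about -5.5 in these data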
Target sequence (O88943 whole entry, looked up): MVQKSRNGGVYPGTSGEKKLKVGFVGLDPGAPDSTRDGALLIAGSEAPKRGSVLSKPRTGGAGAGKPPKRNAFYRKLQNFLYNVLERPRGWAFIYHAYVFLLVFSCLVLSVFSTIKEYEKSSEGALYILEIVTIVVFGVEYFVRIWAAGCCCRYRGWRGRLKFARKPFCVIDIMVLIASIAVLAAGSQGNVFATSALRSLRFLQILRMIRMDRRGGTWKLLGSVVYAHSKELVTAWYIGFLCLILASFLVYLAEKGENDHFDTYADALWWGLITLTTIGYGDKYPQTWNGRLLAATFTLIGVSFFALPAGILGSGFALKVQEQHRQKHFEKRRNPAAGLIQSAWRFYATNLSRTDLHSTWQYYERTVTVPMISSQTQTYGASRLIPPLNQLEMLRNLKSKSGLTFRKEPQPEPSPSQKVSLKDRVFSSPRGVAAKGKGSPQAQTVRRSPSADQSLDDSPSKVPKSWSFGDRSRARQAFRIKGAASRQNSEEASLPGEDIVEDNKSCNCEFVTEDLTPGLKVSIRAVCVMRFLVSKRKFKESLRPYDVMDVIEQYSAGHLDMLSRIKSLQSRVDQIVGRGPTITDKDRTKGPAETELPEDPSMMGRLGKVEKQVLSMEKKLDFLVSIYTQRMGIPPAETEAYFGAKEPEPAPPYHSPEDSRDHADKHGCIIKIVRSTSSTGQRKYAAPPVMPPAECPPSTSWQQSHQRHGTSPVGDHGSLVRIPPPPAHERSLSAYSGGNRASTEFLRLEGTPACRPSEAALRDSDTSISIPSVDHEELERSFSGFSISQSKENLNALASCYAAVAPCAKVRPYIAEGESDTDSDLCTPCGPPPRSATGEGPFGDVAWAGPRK
KCNQ2 pot = enhances the rat KCNQ2 potassium channel. O88943. CHO-K1 KCNQ2, FluxOR thallium flux fluorescence; active compounds read high. B-score at 10 µM. hit rate 0.54% among 310,000. AID 2239;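 active = fluorescence ratio B-score at least 3 SD of library B-scores, with initial fluorescence B-score within 3 of them, cut at about 5.3 in these data; same plate scores as AID 2156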;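 note: B-score of peak minus minimum over baseline fluorescence ratio after K+ and Tl+ stimulus; positive B-score means potentiation of KCNQ2 with more thallium influx and brighter signal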
An asterisk follows results filed as active; i = inactive; nt = no result shown.

SMILES	KCNQ2 block	KCNQ2 pot
Cn1c(=O)c2c(nc3n2CC(COc2ccccc2)O3)n(C)c1=O (stereo not drawn)	i	0.24
Cc1ccc(CNS(=O)(=O)N(C)C)cc1	i	nt
Cc1ccc(C(C[N+](=O)[O-])n2nc(C)cc2C)cc1 (stereo not drawn)	-7.4*	-7.4
Cc1ccc(-n2c(=S)[nH]c3sc4c(c3c2=O)CCC4)cc1	i	2
CCCn1c(SCC(=O)N2CCN(CC)CC2)nc2c1c(=O)n(C)c(=O)n2C	i	1
N/C(Cc1ccc([N+](=O)[O-])cc1)=N\OC(=O)CC1CCCCC1	i	8*
CCC(=Nc1ccccc1O)C1=C(O)CC(c2ccccc2)CC1=O (stereo not drawn)	i	0.29
CCN(Cc1cc(OC)c(OC)c(OC)c1)C(=S)Nc1cccc(SC)c1	i	3.2
CCc1nnc(SCC(=O)Nc2nc(C)c(C(=O)N(C)C)s2)n1CC	i	0.19
COc1ccc(C(C#N)=C2C=CC(=NO)C=C2)cc1	-5.7*	-5.7
CCN(c1ccccc1)S(=O)(=O)c1ccc(OC)c(NC(=O)CCc2nc3ccccc3c(=O)[nH]2)c1	i	0.38
O=C(Cc1cccs1)NC(c1ccccc1)c1ccccc1	i	nt
Cc1csc(C(C)N(C)C(=O)c2ccc(OC3CCN(Cc4ccccn4)CC3)cc2)n1 (stereo not drawn)	i	nt
Clc1ccc(CN2CCC(Cc3ccccc3)CC2)cc1	i	nt
Oc1ccc(N2CCN(Cc3cc4c(cc3Br)OCCO4)CC2)cc1	i	nt
COC(=O)c1ccc(CNCC(O)COc2ccc(-c3ccccc3)cc2)cc1 (stereo not drawn)	i	nt
C=CCn1c(-c2csc(-c3ccccc3)n2)n[nH]c1=S	i	0.16
Cc1cc(NC(=O)COC(=O)[C@H](Cc2c[nH]c3ccccc23)NC(=O)c2ccc(F)cc2)no1	-7.2*	-7.2
CCc1cc2cc(C(=O)N3CCN(c4ccccc4)CC3)sc2s1	i	nt
COc1ccc(OC)c(/C=N\NC(=O)c2cc3c(ccc4ccccc43)o2)c1	i	0.92
Cn1ccnc1Sc1nc(Nc2cccc(Cl)c2)nc(N2CCOCC2)n1	-6.2*	-6.2
COc1cc(CN(C)CC2CCCN(CCc3ccc(F)cc3)C2)c(Cl)cc1O (stereo not drawn)	i	0.49
COc1ccc(/C=C(/C(=O)Nc2ccccc2C(=O)N2CCCC2)c2ccccc2)cc1	-6.6*	-6.6
CCOC(=O)c1nnn(CC(=O)N2N=C(c3cc(C)ccc3C)CC2c2ccc(OC)cc2)c1C(=O)OCC (stereo not drawn)	-5.8*	-5.8
CC(NC(=O)c1cc(F)c(F)cc1Cl)C1CC2CCC1C2 (stereo not drawn)	i	nt
SMILES	KCNQ2 block	KCNQ2 pot
Cc1cc(=S)nc(-c2ccccn2)[nH]1	i	2.4
O=C(Nc1ccc(F)cc1)c1cccnn1	i	0.2
Cn1c(=O)c([N+](=O)[O-])c(NCCCn2ccnc2)c2ccccc21	i	nt
Clc1ccc(OCCN2CCN(c3ncnc4sccc34)CC2)cc1	-6*	-6
O=C(NCCc1ccccc1)C(=O)NCC1CCCN1S(=O)(=O)c1cccs1 (stereo not drawn)	i	0.14
CC(C)(C)C(=O)Cn1c(=N)n(Cc2ccccc2)c2ccccc21	-6.2*	-6.2
COC(=O)c1ccc(/C=N/N2CCN(Cc3ccccc3Cl)CC2)cc1	i	nt
Cc1ccc(S[C@@H](CCN2CC[C@H](NC(=O)OCc3ccccc3)CCC2=O)c2ccccc2)cc1	-6.9*	-6.9
Cc1cc(C)c(S(=O)(=O)N(C)CC(N)=O)c(C)c1	-5.6*	-5.6
O=C(NN=C1CCCCC1)Nc1ccccc1Cl	i	nt
CC(C)n1c(=S)[nH]c2ccccc2c1=O	i	0.52
CC(=O)c1ccc(C(=O)N2CCCC(CNC(=O)c3ccccc3Cl)C2)cc1 (stereo not drawn)	i	nt
Cc1ccc(CNC(=O)c2cn(C3CCCC3)c(=O)c3c2c2ccccc2n3C)o1	-8*	-8
COc1cccc(OCc2nnc(SCC(=O)NCc3ccco3)n2CCc2ccccc2)c1	-6.8*	-6.8
O=C(CCN1CCOCC1)c1ccc(Cl)cc1	i	nt
COc1ccc(/C=N/N2CCN(c3ccccc3OC)CC2)cc1Br	i	nt
COc1cc(N/N=C(\C)c2ccc(N)cc2)nc(-c2ccccc2)n1	-6.8*	-6.8
COc1cc(NC(=S)NCc2cccnc2)cc(OC)c1	-7.4*	-7.4
CC(=O)c1cccc(NC(=O)CCn2c(=S)oc3ccccc32)c1	i	0.02
CC(=O)N1CCN(c2cc(N3CCc4ccccc4C3)c(F)cc2[N+](=O)[O-])CC1	-5.6*	-5.6
O=C(Nc1cc(C(F)(F)F)cc(C(F)(F)F)c1)Nc1cnn(-c2ccc([N+](=O)[O-])cc2)c1C(F)(F)F	i	nt
C[C@@H](CN1C2=NC[C@H](Cc3ccc(O)cc3)N2C[C@H]1Cc1ccc(O)cc1)NC(=O)CCC1CCCCC1	i	nt
CCC(NC(=O)N(Cc1ccccc1)Cc1ccc2c(c1)OCO2)(C(F)(F)F)C(F)(F)F	-8.1*	-8.1
CC(C)CCNC(=O)Cn1c(NCCC(C)C)nc2c1c(=O)n(C)c(=O)n2C	i	0.38
COc1cccc(-n2sc3c(c2=S)-c2cc(OC)ccc2NC3(C)C)c1	i	nt
SMILES	KCNQ2 block	KCNQ2 pot
C=CCN=C1NN=C(c2ccc3c(c2)OCCO3)CS1	i	nt
O=S(=O)(c1ccccc1)C1(C2CC(c3ccccc3)=NO2)CC(O)C1 (stereo not drawn)	i	2.4
CN(Cc1ccco1)S(=O)(=O)c1ccc(CN2C(=O)c3cccnc3C2=O)s1	i	1.5
CCOC(=O)c1c(N)sc(C(O)(C(F)(F)F)C(F)(F)F)c1-c1ccccc1	-7.2*	-7.2
Cc1cc(C)c(NC(=O)CN2CCN(c3ccccn3)CC2)c(C)c1	i	nt
COC(=O)C/C=C/[C@@H](C)[C@@H](/C=N/OC[C@H]1O[C@H](c2ccccc2)C=C[C@@H]1Oc1ccc(OC)cc1)OC	-6.9*	-6.9
CCOC(=O)[C@@H]1[C@H]2COc3ccccc3[C@@H]2N2C(=O)N(c3ccc(C(F)(F)F)cc3)C(=O)[C@]12C	i	0.28
CC1CCCC(C)N1C(=O)CSCc1ccc(Cl)cc1 (stereo not drawn)	-6.3*	-6.3
COc1ccc(OC)c(C(=O)CSc2nccc(-c3ccc(Br)cc3)n2)c1	-6.4*	-6.4
COc1ccc(CNC(=O)c2csnn2)cc1	i	nt
CCCCC(=O)Nc1ccccc1C(=O)N1CCOCC1	i	2.4
COc1ccc(Cn2nnnc2C(c2cc3cccc(C)c3[nH]c2=O)N2CCOCC2)cc1 (stereo not drawn)	i	nt
CCOC(=O)c1ccc(N=c2sc(C(=O)OC)cc(=O)n2Cc2ccc3c(c2)OCO3)cc1	-5.9*	-5.9
CC(C)[C@H](NC(=O)N1c2ccccc2NC(=O)[C@@H]1C(C)C)C(=O)N[C@H](Cc1ccccc1)C(=O)O	i	0.59
CCOC(=O)Nc1c(Cl)n(C)c(=O)n(C)c1=O	i	nt
CC1(C)CC2CC(C)(CN2C(=S)NC(=O)c2ccccc2Cl)C1 (stereo not drawn)	i	10*
CC(=O)N1CCn2c3c(c4cc(C)ccc42)CCCC31 (stereo not drawn)	i	0.68
Cc1cc(=O)oc2c3c(cc(OCC(=O)NCCCn4ccnc4)c12)OC(C)(C)CC3	i	nt
COc1ccc(C(=O)Nc2sc(C)c(-c3ccccc3)c2C#N)cc1OC	-6.4*	-6.4
Cc1cc(-c2ccc(C(C)C)c(S(=O)(=O)N3CCN(c4ccccc4)CC3)c2)on1	i	nt
